Test results reported in article PMC7862700, “An all-to-all approach to the identification of sequence-specific readers for epigenetic DNA modifications on cytosine”.

Experiments:
Assay in all cases: DAPPL (digital affinity profiling via proximity ligation, sequencing); 10 mM Tris-HCl pH 7.5, 50 mM NaCl, 1 mM DTT, 4% glycerol, room temperature, 30 min; GST-TFs on glutathione beads, 16-mer random dsDNA library, 0.1% formaldehyde crosslink after washing; high values mean tight binding
[1] = molecular target: T1, FEV (Homo sapiens, UniProt Q99581 1-238); conditions: protein: recombinant; tags: N-terminal GST; dsDNA, one strand shown
T1 sequence: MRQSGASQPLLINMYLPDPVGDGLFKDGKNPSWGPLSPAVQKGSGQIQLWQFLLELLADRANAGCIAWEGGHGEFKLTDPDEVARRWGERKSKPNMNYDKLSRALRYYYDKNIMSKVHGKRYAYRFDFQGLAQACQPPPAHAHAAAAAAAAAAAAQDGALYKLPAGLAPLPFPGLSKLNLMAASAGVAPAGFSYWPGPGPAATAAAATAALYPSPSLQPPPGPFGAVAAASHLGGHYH
In short: (§1)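 After expression in yeast as GST fusions, human transcription factors were bound to glutathione beads, DNA-barcoded and mixed with a tag-only sample. The pools were incubated with 200 nmole of a 16-mer random double-stranded DNA library in Tris/NaCl/DTT/glycerol buffer (30 min, room temperature), washed and crosslinked with 0.1% formaldehyde. Proximity ligation with BsaI/T4 ligase ran for 1 h at 37 °C, before PCR amplification and sequencing on an Illumina NextSeq500. Binding signal is a hexamer's read frequency for a factor divided by its frequency for the tag-only sample.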

[2] = molecular target: ETV5 (Homo sapiens, UniProt P41161 1-510); conditions: protein: recombinant; tags: N-terminal GST; dsDNA, one strand shown
Chain of ETV5 (P41161 whole entry): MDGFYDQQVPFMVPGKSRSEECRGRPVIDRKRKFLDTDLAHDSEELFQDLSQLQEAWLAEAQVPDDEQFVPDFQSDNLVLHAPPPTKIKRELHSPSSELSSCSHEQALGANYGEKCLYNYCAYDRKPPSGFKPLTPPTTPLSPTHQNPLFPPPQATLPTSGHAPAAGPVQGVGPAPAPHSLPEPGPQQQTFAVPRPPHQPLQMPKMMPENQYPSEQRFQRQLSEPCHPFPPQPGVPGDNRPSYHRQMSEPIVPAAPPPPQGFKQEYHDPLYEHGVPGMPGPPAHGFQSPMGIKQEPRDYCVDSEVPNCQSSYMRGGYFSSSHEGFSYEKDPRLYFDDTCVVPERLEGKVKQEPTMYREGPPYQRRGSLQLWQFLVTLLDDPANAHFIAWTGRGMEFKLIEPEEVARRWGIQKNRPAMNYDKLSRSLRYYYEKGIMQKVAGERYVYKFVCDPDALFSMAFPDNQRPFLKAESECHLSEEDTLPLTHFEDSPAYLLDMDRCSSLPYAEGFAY
In short: as §1

[3] = molecular target: HSF1 (Homo sapiens, UniProt Q00613 1-529); conditions: protein: recombinant; tags: N-terminal GST; chain copies: 3; dsDNA, one strand shown
Chain of HSF1 (Q00613 whole entry): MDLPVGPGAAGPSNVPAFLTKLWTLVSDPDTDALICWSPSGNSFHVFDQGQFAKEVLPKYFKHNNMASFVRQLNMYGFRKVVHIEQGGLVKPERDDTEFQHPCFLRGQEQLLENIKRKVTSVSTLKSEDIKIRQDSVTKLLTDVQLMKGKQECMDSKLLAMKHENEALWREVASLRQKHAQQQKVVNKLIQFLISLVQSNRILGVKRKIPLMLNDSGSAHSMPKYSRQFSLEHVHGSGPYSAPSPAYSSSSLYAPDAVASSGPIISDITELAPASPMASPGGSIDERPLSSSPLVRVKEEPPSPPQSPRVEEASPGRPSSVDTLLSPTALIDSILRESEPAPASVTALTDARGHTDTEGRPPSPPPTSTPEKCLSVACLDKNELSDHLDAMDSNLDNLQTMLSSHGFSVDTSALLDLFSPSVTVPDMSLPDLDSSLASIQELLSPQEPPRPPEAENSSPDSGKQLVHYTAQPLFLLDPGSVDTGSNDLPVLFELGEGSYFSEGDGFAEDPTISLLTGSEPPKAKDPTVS
In short: as §1

[4] = molecular target: T2, SPIC (Homo sapiens, UniProt Q8N5J4 1-248); conditions: protein: recombinant; tags: N-terminal GST; dsDNA, one strand shown
T2 sequence: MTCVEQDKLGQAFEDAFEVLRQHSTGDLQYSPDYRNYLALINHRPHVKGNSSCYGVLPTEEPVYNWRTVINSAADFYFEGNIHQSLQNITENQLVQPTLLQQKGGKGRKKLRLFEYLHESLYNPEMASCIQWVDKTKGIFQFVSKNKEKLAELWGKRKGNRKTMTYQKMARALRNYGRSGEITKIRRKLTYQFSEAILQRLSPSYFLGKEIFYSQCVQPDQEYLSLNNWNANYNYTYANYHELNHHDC
In short: as §1

[5] = molecular target: ELF4 (Homo sapiens, UniProt Q99607 1-663); conditions: protein: recombinant; tags: N-terminal GST; dsDNA, one strand shown
Chain of ELF4 (Q99607 whole entry): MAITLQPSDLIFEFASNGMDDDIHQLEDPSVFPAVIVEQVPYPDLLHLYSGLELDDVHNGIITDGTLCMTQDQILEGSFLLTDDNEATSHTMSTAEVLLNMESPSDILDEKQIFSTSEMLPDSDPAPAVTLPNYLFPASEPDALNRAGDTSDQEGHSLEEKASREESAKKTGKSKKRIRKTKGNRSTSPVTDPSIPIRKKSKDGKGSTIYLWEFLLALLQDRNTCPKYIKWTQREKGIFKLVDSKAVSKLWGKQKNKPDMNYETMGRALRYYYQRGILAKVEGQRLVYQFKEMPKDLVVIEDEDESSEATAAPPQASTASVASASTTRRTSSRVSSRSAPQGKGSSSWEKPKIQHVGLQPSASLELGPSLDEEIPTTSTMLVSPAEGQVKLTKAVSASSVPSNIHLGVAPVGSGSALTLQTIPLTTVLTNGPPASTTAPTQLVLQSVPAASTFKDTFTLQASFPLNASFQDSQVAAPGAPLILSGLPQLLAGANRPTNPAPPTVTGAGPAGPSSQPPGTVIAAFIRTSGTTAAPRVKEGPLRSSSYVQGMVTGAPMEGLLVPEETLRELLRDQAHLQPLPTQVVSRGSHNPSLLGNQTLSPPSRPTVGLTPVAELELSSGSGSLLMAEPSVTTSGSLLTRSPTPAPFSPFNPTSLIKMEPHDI
In short: as §1

[6] = molecular target: T3, ELK4 (Homo sapiens, UniProt P28324-2 1-405); conditions: protein: recombinant; tags: N-terminal GST; dsDNA, one strand shown
T3 sequence: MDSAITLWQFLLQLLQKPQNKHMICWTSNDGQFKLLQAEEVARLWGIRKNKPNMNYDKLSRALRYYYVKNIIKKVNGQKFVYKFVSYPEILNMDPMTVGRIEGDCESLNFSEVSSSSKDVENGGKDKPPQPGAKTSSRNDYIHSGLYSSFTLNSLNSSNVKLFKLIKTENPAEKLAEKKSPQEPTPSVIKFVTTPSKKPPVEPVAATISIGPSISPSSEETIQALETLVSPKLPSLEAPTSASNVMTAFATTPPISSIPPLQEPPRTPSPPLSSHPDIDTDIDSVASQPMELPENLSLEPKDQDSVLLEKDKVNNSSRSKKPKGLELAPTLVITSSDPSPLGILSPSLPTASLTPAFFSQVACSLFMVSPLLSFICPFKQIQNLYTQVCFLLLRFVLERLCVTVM
In short: as §1

[7] = molecular target: T4, ETV2 (Homo sapiens, UniProt O00321 1-342); conditions: protein: recombinant; tags: N-terminal GST; dsDNA, one strand shown
T4 sequence: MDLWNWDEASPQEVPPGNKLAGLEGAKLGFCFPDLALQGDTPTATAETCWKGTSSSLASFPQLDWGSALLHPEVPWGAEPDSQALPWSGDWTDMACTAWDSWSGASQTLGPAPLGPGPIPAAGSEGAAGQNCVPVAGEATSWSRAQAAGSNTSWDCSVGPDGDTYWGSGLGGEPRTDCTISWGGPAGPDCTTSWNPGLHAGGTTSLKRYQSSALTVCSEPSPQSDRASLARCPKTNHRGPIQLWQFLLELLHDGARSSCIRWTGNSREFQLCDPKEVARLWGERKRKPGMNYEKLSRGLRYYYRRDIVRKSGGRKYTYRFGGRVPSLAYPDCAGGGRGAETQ
In short: as §1

[8] = molecular target: T5, ELF3 (Homo sapiens, UniProt P78545 1-371); conditions: protein: recombinant; tags: N-terminal GST; dsDNA, one strand shown
T5 sequence: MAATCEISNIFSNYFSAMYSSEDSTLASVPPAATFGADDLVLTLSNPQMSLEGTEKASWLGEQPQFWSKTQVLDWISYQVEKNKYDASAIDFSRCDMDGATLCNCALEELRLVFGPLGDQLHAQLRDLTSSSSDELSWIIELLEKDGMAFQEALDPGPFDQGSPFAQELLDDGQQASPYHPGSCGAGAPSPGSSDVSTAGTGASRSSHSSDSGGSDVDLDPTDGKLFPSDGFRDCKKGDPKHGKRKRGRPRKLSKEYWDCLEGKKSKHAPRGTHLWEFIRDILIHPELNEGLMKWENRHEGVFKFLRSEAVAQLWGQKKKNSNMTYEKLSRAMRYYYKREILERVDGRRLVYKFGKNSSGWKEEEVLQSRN
In short: as §1

[9] = molecular target: ETV1 (Homo sapiens, UniProt P50549 1-477); conditions: protein: recombinant; tags: N-terminal GST; dsDNA, one strand shown
Chain of ETV1 (P50549 whole entry): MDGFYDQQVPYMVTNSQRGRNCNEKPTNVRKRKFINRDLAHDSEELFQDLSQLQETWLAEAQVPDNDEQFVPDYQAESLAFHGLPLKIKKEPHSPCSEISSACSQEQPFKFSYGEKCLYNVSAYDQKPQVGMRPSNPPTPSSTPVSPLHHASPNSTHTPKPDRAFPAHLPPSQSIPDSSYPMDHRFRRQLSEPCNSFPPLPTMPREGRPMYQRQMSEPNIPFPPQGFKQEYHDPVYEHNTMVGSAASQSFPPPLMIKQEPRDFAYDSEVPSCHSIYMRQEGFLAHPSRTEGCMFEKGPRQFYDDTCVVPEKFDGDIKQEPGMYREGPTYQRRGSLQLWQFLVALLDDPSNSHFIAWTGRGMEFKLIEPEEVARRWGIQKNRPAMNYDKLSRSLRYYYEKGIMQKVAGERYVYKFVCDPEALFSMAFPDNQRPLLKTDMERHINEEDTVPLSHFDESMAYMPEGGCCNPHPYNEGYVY
In short: as §1

## TGTCTC
[1]
  binding signal: 1.22 fold enrichment (6-mer frequency, TF over GST control)
[2]
  binding signal: 1.33 fold enrichment (6-mer frequency, TF over GST control)
[3]
  binding signal: 1.01 fold enrichment (6-mer frequency, TF over GST control)
[4]
  binding signal: 1.11 fold enrichment (6-mer frequency, TF over GST control)
[5]
  binding signal: 1.36 fold enrichment (6-mer frequency, TF over GST control)
[6]
  binding signal: 1.11 fold enrichment (6-mer frequency, TF over GST control)
[7]
  binding signal: 1.26 fold enrichment (6-mer frequency, TF over GST control)
[8]
  binding signal: 1.18 fold enrichment (6-mer frequency, TF over GST control)
[9]
  binding signal: 1.22 fold enrichment (6-mer frequency, TF over GST control)
